Assay [1] has as its system Plasmodium falciparum Sir2 (PF13_0152, Sir2A). Description: Plasmodium falciparum Sir2A binding compounds – biochemical, small-molecule microarray, 635 nm fluorescence, primary screen (AID 1098).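 Also: score merges spot fluorescence intensity with its signal-to-noise ratio.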 The settings on record: fluorescence 635 nm, higher = more signal.
Assay [2] is described as follows: probe aDKK1 binding to arrayed compounds – biochemical, biotinylated probe, 635/667 nm fluorescence, primary screen (AID 1099).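 Also: score merges 667nm spot fluorescence with signal to noise across triplicate slides; reference of the scale not given here.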 Conditions: small-molecule microarray, higher = more signal.
The nature of assay [3]: probe aCHRDL2 binding to arrayed compounds – biochemical, biotinylated probe, 635/667 nm fluorescence, primary screen (AID 1100). Conditions: small-molecule microarray, higher = more signal.
A short description of assay [4]: change in splice reporter luminescence, either direction, cell-based, HEK293, spliceosome inhibition project, primary screen (AID 1101).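 Also: HEK293 cells carrying a splicing-competent luciferase reporter gene; test concentration not given here.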 Conditions: HEK293 splicing luciferase reporter, 24 h, higher = more signal, called active from +8 up or from −8 down. (Reporter assays use an easily measured gene product as a stand-in for the process of interest.)
Assay [5] concerns the target Fibroblast growth factor 10 (Homo sapiens) (UniProt O15520). Description: compounds binding fibroblast growth factor 10 – biochemical, small-molecule microarray, 635 nm fluorescence, primary screen (AID 1102). Conditions: FGF10 binding, fluorescence 635 nm, higher = more signal.
Assay [6] concerns glycogen synthase kinase-3 (GSK3A per assay name; protocol says GSK3B). Description: compounds binding glycogen synthase kinase-3 – biochemical, small-molecule microarray, 635 nm fluorescence, GSK3A, primary screen (AID 1103). Also: the record names both GSK3A and GSK3B. The settings on record: fluorescence 635 nm, higher = more signal.
Assay [7] concerns the target Epidermal growth factor receptor (Homo sapiens) (UniProt P00533). Description: compounds binding epidermal growth factor receptor – biochemical, small-molecule microarray, 635 nm fluorescence, primary screen (AID 1104).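 Also: score merges 667 nm emission intensity with spot signal to noise over triplicate slides.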 The settings on record: EGFR binding, higher = more signal.
For assay [8], the target named is Follistatin-related protein 3 (Homo sapiens) (UniProt O95633). Description: compounds binding follistatin-related protein 3 – biochemical, small-molecule microarray, 635 nm fluorescence, primary screen (AID 1105).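 Also: score merges emission near 667 nm and signal to noise per printed spot across three slides.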 The settings on record: FSTL3 binding, higher = more signal.
Chain of Follistatin-related protein 3 (Homo sapiens) (O95633 whole entry, looked up): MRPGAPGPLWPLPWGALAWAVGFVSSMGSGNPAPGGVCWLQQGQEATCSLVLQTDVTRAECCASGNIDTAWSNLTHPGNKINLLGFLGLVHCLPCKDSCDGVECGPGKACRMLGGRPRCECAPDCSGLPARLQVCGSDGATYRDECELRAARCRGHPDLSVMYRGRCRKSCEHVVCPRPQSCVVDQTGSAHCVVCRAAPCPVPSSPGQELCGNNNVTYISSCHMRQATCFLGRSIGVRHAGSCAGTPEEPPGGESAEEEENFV
Assay [9] deals with Dickkopf-related protein 1 (Homo sapiens) (UniProt O94907). Description: small molecules binding DKK1 protein – biochemical, small-molecule microarray, 635 nm fluorescence scan, primary screen (AID 1106).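 Also: score merges emission near 667 nm with signal to noise over three replicate slides.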 Conditions: higher = more signal.
Chain of Dickkopf-related protein 1 (Homo sapiens) (O94907 whole entry, looked up): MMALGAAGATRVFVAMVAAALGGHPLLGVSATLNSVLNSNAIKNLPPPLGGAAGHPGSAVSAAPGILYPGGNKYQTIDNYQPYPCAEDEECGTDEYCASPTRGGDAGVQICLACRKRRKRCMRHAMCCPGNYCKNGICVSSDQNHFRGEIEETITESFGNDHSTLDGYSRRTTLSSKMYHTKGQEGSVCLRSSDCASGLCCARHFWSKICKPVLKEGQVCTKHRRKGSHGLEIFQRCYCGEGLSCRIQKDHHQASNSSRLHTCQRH
The test system of assay [10] is Inhibin beta A chain (activin A). Description: small molecules binding activin A – biochemical, small-molecule microarray, 635 nm fluorescence scan, primary screen (AID 1107).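 Also: mouse activin A protein probed at 4.33 µg/mL on printed slides; score merges bound-protein fluorescence near 667 nm with spot signal-to-noise.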 The settings on record: INHBA, higher = more signal.

Activity calls are given as the source filed them.

Chain of Epidermal growth factor receptor (Homo sapiens) (P00533 whole entry, looked up): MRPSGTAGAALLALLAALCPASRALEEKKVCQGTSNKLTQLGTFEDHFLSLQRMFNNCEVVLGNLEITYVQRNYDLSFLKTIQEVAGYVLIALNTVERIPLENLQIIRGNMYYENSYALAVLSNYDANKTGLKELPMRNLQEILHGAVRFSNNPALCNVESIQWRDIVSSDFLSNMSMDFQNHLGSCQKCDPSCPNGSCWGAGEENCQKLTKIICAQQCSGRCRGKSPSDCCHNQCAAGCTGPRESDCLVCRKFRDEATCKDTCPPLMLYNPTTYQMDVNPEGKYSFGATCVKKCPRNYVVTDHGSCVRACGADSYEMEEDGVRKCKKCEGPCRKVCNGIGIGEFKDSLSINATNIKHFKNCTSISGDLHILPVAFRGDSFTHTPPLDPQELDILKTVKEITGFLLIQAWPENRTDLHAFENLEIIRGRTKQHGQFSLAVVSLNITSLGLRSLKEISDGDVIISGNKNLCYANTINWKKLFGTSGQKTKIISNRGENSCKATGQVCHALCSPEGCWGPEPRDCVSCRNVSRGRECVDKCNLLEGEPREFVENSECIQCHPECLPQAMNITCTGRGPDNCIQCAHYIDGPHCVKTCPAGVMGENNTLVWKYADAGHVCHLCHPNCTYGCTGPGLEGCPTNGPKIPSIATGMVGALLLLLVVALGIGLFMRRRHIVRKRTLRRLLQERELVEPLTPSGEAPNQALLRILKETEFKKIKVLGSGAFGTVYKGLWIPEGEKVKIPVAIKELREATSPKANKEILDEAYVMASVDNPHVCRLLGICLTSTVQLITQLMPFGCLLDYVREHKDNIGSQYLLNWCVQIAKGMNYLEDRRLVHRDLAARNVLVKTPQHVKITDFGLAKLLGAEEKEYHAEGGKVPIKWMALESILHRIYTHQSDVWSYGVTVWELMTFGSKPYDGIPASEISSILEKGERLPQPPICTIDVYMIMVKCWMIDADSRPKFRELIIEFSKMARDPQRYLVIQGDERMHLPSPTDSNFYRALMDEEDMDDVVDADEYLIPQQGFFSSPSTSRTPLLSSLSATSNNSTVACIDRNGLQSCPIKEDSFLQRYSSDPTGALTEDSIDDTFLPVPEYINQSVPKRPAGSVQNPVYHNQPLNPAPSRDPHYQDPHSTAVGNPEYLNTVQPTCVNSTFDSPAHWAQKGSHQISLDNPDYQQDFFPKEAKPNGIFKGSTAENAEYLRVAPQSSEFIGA
Chain of Fibroblast growth factor 10 (Homo sapiens) (O15520 whole entry, looked up): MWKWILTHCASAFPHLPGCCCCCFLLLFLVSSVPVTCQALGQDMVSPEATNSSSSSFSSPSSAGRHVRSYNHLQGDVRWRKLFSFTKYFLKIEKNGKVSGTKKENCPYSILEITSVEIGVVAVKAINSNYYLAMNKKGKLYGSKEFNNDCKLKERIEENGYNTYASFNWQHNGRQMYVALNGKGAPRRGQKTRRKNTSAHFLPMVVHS

With `[N-]=[N+]=Nc1ccccc1[C@@H]1OC(c2ccc(OCCCO)cc2)=N[C@]1(Cc1ccccc1)C(N)=O`, the composite z-score was 0.807 in [1]; 0.818 in [2]; 0.578 in assay [3]; -0.121 in assay [5]; -0.235 in assay [6]; -0.236 in assay [7]. Besides, the composite z-score in assay [8] is -0.294; in assay [9], -0.205; in assay [10], 0.982. Further, the z-score in [4] was 0.336 (inactive).
On to `COc1ccc([Si](C)(C)[C@H]2[C@H](CCO)O[C@@]3(C(=O)N(Cc4ccccc4)c4ccc(N(C=O)c5ccccc5)cc43)[C@@H]2C)cc1`, for which the composite z-score is 0.638 in assay [1]; 0.0036 in [2]; -0.19 in assay [3]; 0.651 in [5]; -0.273 in assay [6]; 0.0677 in assay [7]. Besides, the composite z-score in assay [8] was 0.618; in assay [9] it was 0.167; in [10], 0.2. For the same compound, the z-score in assay [4] is -0.663 (inactive).
With `[N-]=[N+]=NCc1ccccc1C[C@]1(C(=O)O)COC(c2ccc(OCCCO)cc2)=N1`, the composite z-score was 0.991 in [1]; 0.261 in [2]; 1.12 in [3]; -0.472 in assay [5]; -1.19 in assay [6]; -0.756 in [7]. Further, the composite z-score in assay [8] is -0.757; in [9] it was -1.27; in assay [10], 0.616. Also, in assay [4], the z-score is 0.544 (inactive).
Turning to `CCOC(=O)C1=CC[C@@H](c2ccc(F)cc2)N(S(=O)(=O)c2ccc(C)cc2)[C@H]1c1ccc([N+](=O)[O-])cc1`, the composite z-score in [1] was 0.681; in [2], 0.0684; in [3], 0.373; in assay [5], 0.914; in assay [6], 0.988; in assay [7], -0.24. Moreover, the figures for the composite z-score in assay [8], in assay [9] and in [10] were 0.485, -0.453 and 0.537, respectively. Moreover, in assay [4], the z-score was -0.689 (inactive).
With `CCCCC(O)C1C=CC2C(=O)NC(=O)C2N1Nc1ccc(Cl)cc1Cl` (stereo not given), the composite z-score was 0.976 in assay [1]; 0.635 in [2]; 1.03 in assay [3]; 0.228 in [5]; -0.104 in assay [6]; -0.429 in assay [7]. Further, the composite z-score was -0.125 in assay [8], -0.8 in assay [9] and 0.979 in assay [10]. The z-score in assay [4] was -0.167 (inactive).
`C=CCC(OC(C)=O)[C@@H]1[C@@H](N(Cc2ccc(-c3cccc(C(F)(F)F)c3)o2)C(=O)Cc2ccc(OC)cc2)c2cc(OCCCO)ccc2N1C(=O)c1ccc2ccccc2n1` (stereo not given in full): the composite z-score in assay [1] was 0.51; in assay [2], -0.107; in assay [3], 0.621; in [5], 0.104; in assay [6], -1.24; in assay [7] it was -0.567. The composite z-score was found to be 0.0391 in [8], 0.062 in assay [9] and 1.58 in assay [10]. Moreover, in assay [4], the z-score is -0.492 (inactive).
As to `O=C1O[C@H](c2ccccc2)[C@H](c2ccccc2)N2[C@H]1[C@@H](C(=O)N1CCN(c3ncccn3)CC1)[C@]1(C(=O)Nc3ccccc31)[C@H]2c1ccc(O)cc1`, the composite z-score in [1] was 0.612; in [2], 0.571; in assay [3], 0.544; in assay [5], 0.506; in assay [6], 0.799; in assay [7] it was -0.149. Also, the composite z-score in assay [8] was -0.0987; in assay [9], 0.165; in assay [10] it was 0.0112. In addition, the z-score in [4] was -0.117 (inactive).
For `CN(C)C(=O)[C@@]1(CCS(=O)(=O)c2ccccc2)N=C(c2ccc(OCCCO)cc2)O[C@H]1c1ccccc1N=[N+]=[N-]`, the composite z-score in assay [1] turned out to be 1.44; in assay [2], 0.466; in assay [3], 0.817; in assay [5], 1.36; in [6], 1.29; in [7] it was 0.193. Also, the composite z-score in assay [8] is 1.03; in assay [9] it was -0.0735; in assay [10] it was 0.786. Also, the z-score in assay [4] was -0.445 (inactive).
Take `CC(C)=CCN(C(=O)C#Cc1ccccc1)[C@H](CO)c1ccccc1`: the composite z-score was -0.117 in [1]; -0.267 in assay [2]; -0.693 in assay [3]; 0.341 in [5]; 0.506 in assay [6]; 0.512 in assay [7]. Also, the composite z-score in [8] is 0.604; in assay [9], 0.439; in [10], 0.661. Further, the z-score in [4] was 7.56 (inactive).
Turning to `COc1cc(OC)c(C(O)C2C=CC3C(=O)N(c4ccccc4)C(=O)C3N2Nc2ccccc2F)cc1Br` (stereo not given), the composite z-score in assay [1] stood at 0.76; in assay [2] it was 0.805; in assay [3], 0.95; in assay [5] it was 0.97; in assay [6], 0.0826; in assay [7], 0.256. The values for the composite z-score in [8], in [9] and in assay [10] were 1.45, -0.351 and 0.625, respectively. Besides, the z-score in assay [4] is 0.484 (inactive).
As to `COc1ccccc1CN1C(=O)c2ccccc2[C@@H](C(=O)NCCCN(C)C)[C@@H]1c1ccc(CO)cc1`, the composite z-score is 1.31 in assay [1]; 0.503 in [2]; -0.205 in assay [3]; 0.0373 in assay [5]; -0.841 in assay [6]; -0.127 in [7]. Besides, the composite z-score in assay [8] was -0.235; in assay [9] it was 0.271; in [10], 0.545. The z-score in assay [4] is -0.0655 (inactive).
Regarding `CC(C)C[C@@H]1NC(=O)C([C@@H](C)OCc2ccccc2)NC(=O)[C@@]23C(=O)N[C@@H](Cc4ccccc4)C2[C@H](C)[C@@]2(C)O[C@H]2C3/C=C/CC/C=C/CNC1=O` (stereo not given in full), the composite z-score was 1.38 in assay [1]; -0.309 in [2]; -0.475 in assay [3]; 0.699 in assay [5]; 0.517 in assay [6]; 0.432 in assay [7]. Besides, the composite z-score in [8] turned out to be 0.721; in [9] it was 0.445; in assay [10], 1.13. Also, the z-score in [4] is -1.62 (inactive).
As to `COC(=O)[C@@]1(Cc2ccc(F)cc2)[C@H]2c3cc(C(=O)N(C)C)n(CCO)c3C[C@H]2CN1C(=O)c1ccccc1`, the composite z-score in assay [1] was 1.56; in assay [2], 0.453; in [3], 0.361; in [5], 0.721; in [6] it was -0.532; in [7], -0.537. Besides, the figures for the composite z-score in assay [8], in assay [9] and in assay [10] were -0.918, -0.764 and 0.495, respectively. Also, in assay [4], the z-score is -0.773 (inactive).
`COCCOC(=O)N1C(=O)[C@@]2(c3cc(C#Cc4ccc(OC)cc4)ccc31)[C@H](C(=O)N1CCCCCCC1)[C@H]1C(=O)O[C@H](c3ccccc3)[C@H](c3ccccc3)N1[C@@H]2c1ccccc1OCCO`: the composite z-score in assay [1] is 1.55; in assay [2], 2.5; in assay [3], 1.57; in [5], 0.766; in assay [6], 1.32; in assay [7], 1.07. Further, the composite z-score in [8] came out at 1.56; in assay [9], 1.61; in assay [10], 1.66. In addition, the z-score in [4] is 0.00537 (inactive).
Turning to `C=CC(CO)NC(=O)OCC1c2ccccc2-c2ccccc21` (stereo not given), the composite z-score in assay [1] is 0.193; in assay [2] it was -0.291; in assay [3] it was -0.475; in [5], 0.324; in [6], 0.365; in assay [7], 0.674. Further, the composite z-score stood at 0.608 in assay [8], 0.554 in assay [9] and 0.26 in assay [10]. The z-score in [4] is 0.406 (inactive).

Source of the values: PubChem BioAssay.
